IP6K1 inh: inhibitors of human IP6K1; Q92551; IP6K1 kinase, ADP-Glo luminescence, 2 h; active compounds read low; activity change, % (series mostly up to about 58 µM); 140,000 compounds, 0.81% hits; in the data active = activity change below about -25%; also: % is scaled to controls: 0 for no effect and ±100 for the full control effect
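ADP-Glo luminescence measures ADP made by human IP6K1 during a 2 h RT reaction with ATP/IP6 (mix at 1.3 mM/130 uM); top library doses 57.5 and 19.1 uM final.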
KDM5B inh: KDM5B demethylase inhibition; 220,000 compounds, 2.6% hits; Potency, µM (titrated, usually from 57.7 µM), most hits filed as inhibitors; Q9UGL1; KDM5B demethylase, FDH-coupled NADH fluorescence (FDH is formaldehyde dehydrogenase); also: potency is read from the fitted curve at half-maximal effect; 0% is about no effect; nearly all actives have a fitted effect of over 70% in size
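KDM5BΔAP (200 nM final) in 50 mM HEPES pH 7.5, 0.01% Tween-20 was preincubated 10 min at RT with compound over a concentration range. Substrate mix (H3K4me3 12.5 µM, α-KG 25 µM, Fe²⁺, ascorbate, NAD⁺, FDH) was added, and NADH fluorescence change over 30 min gave dose-response curves.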
Numbers without * were called inactive; i = inactive; ? = inconclusive; · = no result shown. In the library only some 2.7% were active in any assay of this set; here they are far more common.

SMILES	IP6K1 inh	KDM5B inh
CN1CCC(NC(=O)C2(C)CCCc3cnc(NCc4ccccc4)nc32)CC1 (stereo unspecified)	-7.8	22.4µM*
CCN(CC)CCNC(=O)c1ccc(Cn2c(SCc3ccccc3)nc3ccncc32)cc1	·	i
Cc1ncccc1C(=O)N1CC(Oc2ccccc2-c2nc(-c3ccccc3)no2)C1	6.3	?
Cc1nnc2ccc(N3CCC(NC(=O)c4ccncc4)C3)nn12 (stereo unspecified)	7.3	·
O=C(c1cc(C2CC2)nc2onc(C3CCNCC3)c12)N1CCOCC1	1.2	56.2µM*
CC(C)C(=O)N1CCCCCCNC(=O)[C@@H]2C[C@@H](C(=O)N3CCN(c4ccccn4)CC3)C[C@@H]21	1.7	25.1µM*
Cc1cccc(-c2nc3cnccn3c2NCCC(=O)N2CCCCC2)c1	5.9	28.2µM*
CCOC(=O)C(C#N)C1(Cc2ccccc2)CCOC(C)(C)C1 (stereo unspecified)	·	i
O=C(NC1CCN(c2nc3ncccc3o2)CC1)c1ccccc1	-3.1	35.5µM*
O=C1CN(C(=O)CCC(=O)N2CCc3c(nc4cc(-c5ccccc5)[nH]n4c3=O)C2)c2ccccc2N1	4.6	28.2µM*
O=C(O)CCC(=O)N[C@H]1CCN2C(=O)c3cc(-c4cccs4)ccc3NC(=O)[C@H]12	7.6	35.5µM*
N#Cc1ccc(CN2CCn3c(nnc3C3CCCNC3)C2)cc1 (stereo unspecified)	2.6	20µM*
COc1cc2oc(=O)c(CC(=O)NCCc3ccccc3OC)c(C)c2cc1Cl	·	i
NCCCN1C(=O)CC[C@H]2CN(C(=O)c3coc4ccccc34)CC[C@H]21	-8.3	i
Cn1ccc2c(C(=O)NCc3cccnc3)nc(-c3ccc(N4CCOCC4)cc3)cc21	7.0	?
Cc1ccc(C)c(-c2cc3c(=O)n(CCNC(=O)c4cccc(N(C)C)c4)ccn3n2)c1	7.3	31.6µM*
CN(C(=O)c1cc(-c2ccc(C(F)(F)F)cc2)nc2c1cnn2C)c1ccccc1	-4.1	·
COc1nccnc1NC1CCN(C(=O)NC2CCCC2)CC1	-7.0	28.2µM*
N#Cc1ccc(CN2CCCCCCNC(=O)[C@@H]3C[C@@H](C(=O)N4CCc5ccccc5C4)C[C@@H]32)cc1	7.6	25.1µM*
Cc1cc(C)n(CCC(=O)N2CC(c3noc(COc4ccccc4)n3)C2)n1	10.0	·
CC(=O)N[C@H]1CO[C@H]2[C@@H]1OC[C@@H]2Nc1nccc(-c2cccc(F)c2)n1	-8.0	35.5µM*
O=C(Cn1ccccc1=O)Nc1ccc(Br)cc1Br	·	i
O=C1CCSc2c1cccc2C(=O)Nc1ccc(F)cc1Cl	·	i
COc1ccc(-c2cnc3[nH]cc(CC(=O)NCCN(C)C)c3c2)cc1	-16.0	39.8µM*
COc1ccccc1-c1cccc(C(=O)N2CCN([S+](=O)([O-])c3ccccc3)CC2)c1	-5.9	·
SMILES	IP6K1 inh	KDM5B inh
C#CCNC(=O)[C@@H]1Cc2cn(Cc3c(C)noc3C)c3cccc(c23)[C@H](CC(C)C)N1	21.7	?
Cc1n[nH]c(C)c1Cc1ccc(C(=O)NCC2Cn3cccc3CN2C)o1 (stereo unspecified)	-4.0	?
CCCCOC(=O)c1ccc(NC(=O)c2cc(=O)c3cc(C)c(C)cc3o2)cc1	·	i
O=C(Nc1ccc(S(=O)(=O)N2CCCC2)cc1)C1=COCCO1	·	i
COc1ccc(-c2nc(C(=O)NCc3cccnc3)n3ccccc23)cc1	3.5	28.2µM*
COc1ccc(-c2cn3cc(C(=O)N4CCCCC4)nc3s2)cc1	0.8	·
COc1ccc(OC)c(CNc2ncc(-c3ccc(Cl)cc3)n2C)c1	-7.7	?
O=C(NCCNC(=O)c1ccc(-c2cccc(C(F)(F)F)c2)cc1)c1ccncc1	-0.2	·
O=C(NC1CC1)c1cc(-c2ccccc2Cl)nc2ccccc12	·	i
COc1ccccc1CN1CCCn2nc(C)c(-c3ccccc3C(N)=O)c21	13.1	31.6µM*
COc1cc(C(=O)NCC2COc3ccccc3O2)cc(OC)c1C (stereo unspecified)	·	i
Cc1c(-c2ccccc2)oc2c(C(=O)NCCN(C)C)cccc2c1=O	·	i
Cc1ccsc1CN1CCC(n2c(C)cnc2-c2ccncc2)C1 (stereo unspecified)	-0.9	·
Cc1ccc2c(n1)N(C)[C@H](CO)CCN(C(=O)Nc1ccccc1)C2	-8.8	i
O=C(C1CC1)N1CCC2(CC1)SCC(=O)N2c1ccc(Cl)cc1	-2.4	?
CN1CC(=O)N(C2CCC2)Cc2c1ncnc2N1CCc2ccccc2C1	-4.9	?
C=CCNCc1ccc(OCC)cc1	·	i
CN1CC(=O)N(C2CCNC2)Cc2c(NCC3CCCCC3)ncnc21 (stereo unspecified)	5.8	?
Cc1nn(-c2ccccc2)c2c1C(C(C)C)N(C1CCN(C(=O)c3cccnc3)C1)C2=O (stereo unspecified)	-4.1	·
CCC(C)Nc1ccc2nncn2n1 (stereo unspecified)	0.8	28.2µM*
